Active and inactive are the calls of the source.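 Rule for the calls, unless noted: active = inhibition of the reporter signal at or above 50%; inactive = inhibition below 50%.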
Experiments:
[1] = inhibitors of TNFa-induced NFkB p65 translocation, primary screen, imaging, HUVEC, MLSMR starter and 10KST1 sets (AID 438;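 active = inhibition above 20% together with a positive visual image hit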;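 note: compound added about 3h40 before a 20 min TNFalpha stimulation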;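 for inhibition: signal is the nuclear over cytoplasmic p65 intensity ratio per well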); conditions: HUVEC TNFa-induced p65 nuclear translocation; cell count: measured here: nuclei count (cytotoxicity indicator), at 2.08 µM; inhibition: at 2 µM, stronger effect = higher value, 0% TNFa-plus-vehicle, 100% no-TNFa wells
[2] = inhibitors of mutant huntingtin aggregation, primary screen, imaging, exon1htt(103Q)mCFP cells, high-content imaging (AID 483;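 active = visual image review flags a hit and inhibition of aggregation exceeds 20%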;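 note: compound exposure lasted 3 days before fixation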;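 for nuclei count: percent of the per-plate median nuclei count of sample wells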); conditions: exon1htt(103Q)mCFP cell line, aggregate imaging, at 2 µM; inhibition of aggregation: stronger effect = higher value; nuclei count: measured here: cell count, toxicity
[3] = inhibitors of E-selectin induction by TNFa, primary screen, imaging, HUVEC, immunofluorescence, MLSMR starter and 10KST1 sets (AID 487;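 active = visually confirmed hit in the image check and inhibition above 20%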;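 for inhibition: signal is fraction of cell area covered by stained E-selectin grains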;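 for nuclei count: 100% = median nuclei count of all wells on the same plate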); conditions: HUVEC TNFalpha-induced E-selectin immunofluorescence imaging, at 2 µM; inhibition: stronger effect = higher value; nuclei count: measured here: cell number, toxicity
[4] = target: Voltage-gated potassium channel subunit beta-2 (Rattus norvegicus) (UniProt P62483); experiment: KvBeta enzyme negative modulators, primary screen, biochemical, NADPH fluorescence (AID 622;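 active = fluorescence slope higher than the sample average by over 3 SD, cut at about -0.22 in these data, passing the limit was not always enough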;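 note: slope of raw intensity against log time taken from 70 to 1610 s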); conditions: recombinant KvBeta, 4-cyanobenzaldehyde reduction, at 10 µM, stronger effect = higher value
[5] = target: Voltage-gated potassium channel subunit beta-2 (Rattus norvegicus) (UniProt P62483); experiment: KvBeta positive modulators, primary screen, biochemical, NADPH fluorescence (AID 623;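 active = NADPH fluorescence slope more negative than the mean of all samples by about 3 SD, 99.7% confidence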;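 note: fluorescence intensity change per second fitted from 20 to 320 s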); conditions: Recombinant KvBeta, NADPH fluorescence decrease slope, 10 min; at 10 µM; stronger effect = lower value
[6] = target: Alpha-2C adrenergic receptor (Homo sapiens) (UniProt P18825); experiment: modulators of alpha2C/GIRK thallium flux, primary screen, cell-based, HEK293 alpha2C/GIRK1/2 (AID 624;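 active = fluorescence slope after compound addition differing from the mean of all screened samples at 99.7% confidence, in either direction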;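 note: slope of fluorescence ratio to pre-addition baseline per second over 15 to 24 s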); conditions: thallium flux BTC fluorescence, at 10 µM, actives lie on both sides
[7] = inhibitors of Sendai virus-induced IRF3 signaling, primary screen, TLR/RLR signaling modifier project, cell-based, Sendai virus stimulus, luciferase, 10K MLSCN set (AID 602276;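 active = inhibition at or above 50% at 10 µM; inactive = inhibition below 50%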;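 note: firefly luciferase from ISG56 promoter only with Renilla not read in this screen; 0% = Sendai virus plus DMSO and 100% = medium plus DMSO without virus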); conditions: HEK293 RL24 IRF3 luciferase reporter, at 10 µM, stronger effect = higher value
[8] = inhibitors of poly I:C-induced TLR3 signaling, primary screen, cell-based, poly I:C stimulus, luciferase, 10K MLSCN set (AID 602277); conditions: HEK293-TLR3 RL24 IRF3 luciferase reporter, at 10 µM, stronger effect = higher value

Alpha-2C adrenergic receptor (Homo sapiens), sequence (P18825 whole entry, looked up): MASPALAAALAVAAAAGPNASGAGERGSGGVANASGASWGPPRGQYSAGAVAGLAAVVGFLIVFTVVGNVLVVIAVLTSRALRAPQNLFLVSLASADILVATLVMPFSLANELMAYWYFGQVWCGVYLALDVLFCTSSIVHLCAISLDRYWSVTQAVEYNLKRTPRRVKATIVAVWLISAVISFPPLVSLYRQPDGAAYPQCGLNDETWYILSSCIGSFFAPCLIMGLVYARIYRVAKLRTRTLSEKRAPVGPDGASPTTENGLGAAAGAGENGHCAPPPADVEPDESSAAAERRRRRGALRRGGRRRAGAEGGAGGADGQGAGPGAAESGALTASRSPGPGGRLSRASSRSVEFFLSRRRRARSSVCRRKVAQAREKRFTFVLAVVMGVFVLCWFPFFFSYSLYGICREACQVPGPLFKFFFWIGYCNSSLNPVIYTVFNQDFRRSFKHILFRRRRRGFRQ
Voltage-gated potassium channel subunit beta-2 (Rattus norvegicus), sequence (P62483 whole entry, looked up): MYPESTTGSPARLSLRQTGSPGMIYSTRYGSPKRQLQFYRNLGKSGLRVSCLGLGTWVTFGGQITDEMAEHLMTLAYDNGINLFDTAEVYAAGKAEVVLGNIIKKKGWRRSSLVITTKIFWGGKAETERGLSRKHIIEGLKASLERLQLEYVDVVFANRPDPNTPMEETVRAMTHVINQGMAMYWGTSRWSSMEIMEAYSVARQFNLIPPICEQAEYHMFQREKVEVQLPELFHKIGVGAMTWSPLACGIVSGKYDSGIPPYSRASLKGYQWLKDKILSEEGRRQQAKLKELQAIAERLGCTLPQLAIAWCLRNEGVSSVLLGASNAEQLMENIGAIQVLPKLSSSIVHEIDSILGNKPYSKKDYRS

SMILES | cell count [1] | inhibition [1] | inhibition of aggregation [2] | nuclei count [2] | inhibition [3] | nuclei count [3] | fluorescence slope [4] | NADPH fluorescence slope [5] | slope [6] | inhibition [7] | inhibition [8]
CCSc1nc2c(c(=O)[nH]1)C(c1cccnc1)C(C(=O)OC(C)C)=C(C)N2 (stereo not drawn) | 500 | 3.8% (inactive) | 19.4% (inactive) | 93.1% | -57.7% (inactive) | 103% | -0.475 (inactive) | -1.6e-05 (inactive) | 0.00631 (inactive) | 1.95% (inactive) | 25.7% (inactive)
N#CC1=C(N)C(C#N)(C#N)[C@H](c2ccsc2)[C@H]2COCC=C12 | 337 | 5.5% (inactive) | 1.7% (inactive) | 98.1% | 8.2% (inactive) | 93.1% | -0.538 (inactive) | 2.1e-05 (inactive) | 0.00495 (inactive) | 16.8% (inactive) | 25.2% (inactive)
COC(=O)c1sc(S(=O)(=O)NCc2cccs2)c(C(=O)OC)c1C | 608 | -16.4% (inactive) | 0.4% (inactive) | 85.3% | 12.1% (inactive) | 101% | -0.452 (inactive) | -3.4e-06 (inactive) | 0.00602 (inactive) | -0.645% (inactive) | 30.7% (inactive)
Cc1ccc(-c2noc(-c3ccccc3C(=O)NCC3CCCO3)n2)cc1 (stereo not drawn) | 763 | 2% (inactive) | -9% (inactive) | 110% | 8.3% (inactive) | 106% | -0.442 (inactive) | 5.9e-05 (inactive) | 0.00648 (inactive) | -20% (inactive) | -30.1% (inactive)
Cc1ccccc1-c1nc(Cc2ccccc2)no1 | 434 | -9.1% (inactive) | 12.9% (inactive) | 87.9% | 31.1% (inactive) | 93.2% | -0.341 (inactive) | -3.8e-05 (inactive) | 0.00721 (inactive) | -43.9% (inactive) | -184% (inactive)
COc1cccc(-n2c(SC3CCOC3=O)nc3ccccc3c2=O)c1 (stereo not drawn) | 387 | 2.4% (inactive) | -18% (inactive) | 101% | 7.5% (inactive) | 108% | -0.435 (inactive) | -5.4e-06 (inactive) | 0.00493 (inactive) | 2.92% (inactive) | 18.7% (inactive)
Cc1cccc(NC(=O)CS(=O)(=O)c2cn(C)c3ccccc23)c1 | 628 | 2.4% (inactive) | 4.8% (inactive) | 99.7% | -12.5% (inactive) | 103% | -0.521 (inactive) | 2.1e-06 (inactive) | 0.00711 (inactive) | 7.93% (inactive) | 22.7% (inactive)
CS(=O)(=O)N(Cc1ccccc1)c1ccc(C(=O)N2CCOCC2)cc1 | 297 | 11.6% (inactive) | 23% (inactive) | 91.2% | 41.9% (inactive) | 96.9% | -0.516 (inactive) | -1.2e-05 (inactive) | 0.00702 (inactive) | -11.4% (inactive) | 0.146% (inactive)
O=C(NCCc1c[nH]c2ccccc12)c1ccc(S(=O)(=O)NCc2ccco2)cc1 | 398 | 9.3% (inactive) | 14.7% (inactive) | 89.6% | -42.9% (inactive) | 98.6% | -0.578 (inactive) | -2.7e-05 (inactive) | 0.00486 (inactive) | 15.3% (inactive) | 30.7% (inactive)
CCOc1ccc(NS(=O)(=O)c2ccc(OCC(=O)N3CCCC3)cc2)cc1 | 422 | -15.4% (inactive) | 43.4% (active) | 98.7% | -56.1% (inactive) | 169% | -0.465 (inactive) | -4.2e-05 (inactive) | 0.00531 (inactive) | 8.25% (inactive) | 13.9% (inactive)
COc1ccc2c(CC(=O)Nc3nnc(C4CC4)s3)coc2c1 | 286 | -15.7% (inactive) | 7.5% (inactive) | 105% | -13.2% (inactive) | 111% | -0.482 (inactive) | -0.000211 (inactive) | 0.00533 (inactive) | 9.99% (inactive) | 14.7% (inactive)
COc1ccc(CCNC(=O)CCN2C(=O)C3CC=CCC3C2=O)cc1OC (stereo not drawn) | 308 | -1.1% (inactive) | -8.1% (inactive) | 83.4% | -53.4% (inactive) | 103% | -0.605 (inactive) | -1.9e-06 (inactive) | 0.00675 (inactive) | 3.55% (inactive) | -2.15% (inactive)
CCOc1ccccc1N1Cc2cc(C)c(C)cc2C1 | 576 | 2.9% (inactive) | 22.5% (inactive) | 110% | -9% (inactive) | 118% | -0.543 (inactive) | 1.2e-05 (inactive) | 0.00798 (inactive) | -0.273% (inactive) | -2.86% (inactive)
COc1ccc(C(=O)NCCc2nnc(SCc3nc4ccccc4c(=O)[nH]3)n2C)cc1 | 357 | -6.6% (inactive) | -8.1% (inactive) | 101% | -85.5% (inactive) | 112% | -0.501 (inactive) | -3.6e-05 (inactive) | 0.00496 (inactive) | 18.2% (inactive) | 18.8% (inactive)
c1coc(-c2nnc(NC3=NCCC3)o2)c1 | 527 | -5.3% (inactive) | 6.6% (inactive) | 98.8% | -80.8% (inactive) | 162% | -0.526 (inactive) | 2.5e-05 (inactive) | 0.0054 (inactive) | -15.4% (inactive) | -42.4% (inactive)
O=C1c2ccccc2C(=O)N1CNc1ccccc1 | 425 | -2.7% (inactive) | -3.7% (inactive) | 112% | -144% (inactive) | 118% | -0.603 (inactive) | -1.7e-05 (inactive) | 0.00312 (inactive) | 7.68% (inactive) | -8.22% (inactive)
COc1ccc(-c2nnnn2C)cc1S(=O)(=O)NCc1ccccc1 | 579 | 0.6% (inactive) | 7.2% (inactive) | 106% | -49.3% (inactive) | 110% | -0.415 (inactive) | 5.2e-06 (inactive) | 0.00442 (inactive) | 10.3% (inactive) | 4.79% (inactive)
CCCCCc1c(C)nc(Nc2nc(C)c3cc(OC)ccc3n2)[nH]c1=O | 411 | 5% (inactive) | 7.6% (inactive) | 84.7% | 9.5% (inactive) | 98% | -0.598 (inactive) | 1.7e-05 (inactive) | 0.00896 (inactive) | 12.6% (inactive) | -6.69% (inactive)
COc1ccc(S(=O)(=O)Nc2ccc(F)c(Cl)c2)cc1OC | 657 | -18.6% (inactive) | -7.4% (inactive) | 111% | 57.8% (inactive) | 63% | -0.431 (inactive) | -2e-05 (inactive) | 0.00392 (inactive) | 12.4% (inactive) | 35.2% (inactive)
CCCn1c(O)c(CN2CCCC(C)C2)c(C)c(C#N)c1=O (stereo not drawn) | 673 | -16.4% (inactive) | 2.6% (inactive) | 91.2% | -59.7% (inactive) | 113% | -0.472 (inactive) | -2.9e-05 (inactive) | 0.00503 (inactive) | 13.3% (inactive) | 22.1% (inactive)
CC/C(O)=C(/C#N)c1nnc2n1CCCCC2 | 446 | 3.6% (inactive) | -9.6% (inactive) | 115% | 47.8% (inactive) | 86.1% | -0.608 (inactive) | -2e-05 (inactive) | 0.00604 (inactive) | 7.71% (inactive) | 11.5% (inactive)
CCOC(=O)N1CCN(c2c(N3CCc4ccccc4C3)c(=O)c2=O)CC1 | 558 | 1.2% (inactive) | 13.2% (inactive) | 102% | -46.4% (inactive) | 122% | -0.538 (inactive) | -2.6e-05 (inactive) | 0.00721 (inactive) | 10.9% (inactive) | 16.4% (inactive)
COc1ccc(Cn2nnnc2C(c2ccccn2)N2CCN(c3cc(Cl)ccc3C)CC2)cc1 (stereo not drawn) | 669 | -8% (inactive) | 2.5% (inactive) | 112% | -18.4% (inactive) | 104% | -0.217 (inactive) | -1.3e-05 (inactive) | 0.00703 (inactive) | 21.3% (inactive) | 37.4% (inactive)
CCOc1ccc2c(c1)c1nnc(SCC(=O)N3CCC(C)CC3)nc1n2C | 432 | -0.2% (inactive) | 0.1% (inactive) | 99.9% | -30.2% (inactive) | 114% | -0.326 (inactive) | -5.2e-05 (inactive) | 0.00371 (inactive) | -10.6% (inactive) | -29.5% (inactive)
COc1ccc(C)cc1S(=O)(=O)N(CC(=O)O)c1ccccc1 | 343 | 8.1% (inactive) | -8% (inactive) | 91.3% | -90.2% (inactive) | 144% | -0.454 (inactive) | 7.5e-06 (inactive) | 0.00642 (inactive) | 34.7% (inactive) | 21% (inactive)
Cc1ccc2cc3cc(C(=O)NCCN4CCOCC4)oc3nc2c1 | 760 | -5% (inactive) | 3.7% (inactive) | 105% | -36.3% (inactive) | 111% | -0.0588 (inactive) | -2.5e-05 (inactive) | 0.00283 (inactive) | 7.18% (inactive) | 8.18% (inactive)
O=c1[nH]c(NCc2ccccc2)nc2c1CCCC2 | 580 | 4.4% (inactive) | -3.3% (inactive) | 112% | 46% (inactive) | 101% | -0.348 (inactive) | -3.1e-05 (inactive) | 0.00472 (inactive) | -1.14% (inactive) | -4.72% (inactive)
Cc1ccc(/C=c2\s/c(=C(/C#N)C(=O)N3CCCC3)n(Cc3ccco3)c2=O)s1 | 627 | 2.8% (inactive) | -17.3% (inactive) | 101% | -28.1% (inactive) | 136% | -0.59 (inactive) | 2e-05 (inactive) | 0.00315 (inactive) | 16.4% (inactive) | -21.1% (inactive)

Reference: PubChem BioAssay
